Several values for one entry are separate records, joined by “and”; a condition that tells them apart may be missing. Equal entries are not always repeated. Results filed as inconclusive are left out. A structure can be active in one record and inactive in another. Activity calls are given as the source filed them. Rule for the calls, unless noted: active = hit-call score of the fitted dose curve at least 0.9, where 1 is the maximum; inconclusive = response in the unintended direction; inactive = score below 0.9.
Columns and labels:
[1] = read-out: ABC Transporter (ABCB1), ABCB1 (gene 5243); experiment: CLD_ABCB1_24hr: CellzDirect (CLD) Gene Expression Assay for ABC Transporter (ABCB1) at 24 hours (AID 2283684);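 for AC50: potency for increase in ABCB1 mRNA relative to DMSO vehicle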
Procedure, shortened: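 ABCB1 mRNA induction versus 0.2% DMSO vehicle was read by qNPA chemiluminescence at 24 h. Cultured human hepatocytes from two donor preparations received daily fresh dosing, and phase-contrast cytotoxicity calls were annotated alongside the data.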

[2] = read-out: Cytochrome P450 2C19 (Homo sapiens) (UniProt P33261); experiment: CLD_CYP2C19_24hr: CellzDirect (CLD) Gene Expression Assay for xenobiotic metabolism (CYP2C19) at 24 hours (AID 2283687);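 note: activity means mRNA induction above DMSO vehicle baseline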
Procedure, shortened: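 CYP2C19 mRNA was quantified by qNPA chemiluminescence after 24 h of daily dosing of cultured human primary hepatocytes from two donors; vehicle was 0.2% DMSO, and increases over DMSO baseline were fitted.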

[3] = read-out: Cytochrome P450 3A4 (Homo sapiens) (UniProt P08684); experiment: CLD_CYP3A4_24hr: CellzDirect (CLD) Gene Expression Assay for xenobiotic metabolism (CYP3A4) at 24 hours (AID 2283689)
Procedure, shortened: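 CYP3A4 mRNA induction read by quantitative nuclease protection (chemiluminescence) 24 hr after dosing. Cultured human hepatocytes (two donor preparations) treated daily, vehicle 0.2% DMSO; phase-contrast morphology annotates cytotoxicity.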

[4] = read-out: sulfotransferase (SULT2A), SULT2A1 (gene 6822); experiment: CLD_SULT2A_24hr: CellzDirect (CLD) Gene Expression Assay for sulfotransferase (SULT2A) at 24 hours (AID 2283694)
Procedure, shortened: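 mRNA is measured by qNPA: probe hybridisation, S1 nuclease digestion, chemiluminescence, in lysates from human primary hepatocytes harvested 24 h after daily dosing. Vehicle was 0.2% DMSO. Phase-contrast microscopy flagged cytotoxicity (yes/no).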

[5] = read-out: ABC Transporter (ABCB1), ABCB1 (gene 5243); experiment: CLD_ABCB1_48hr: CellzDirect (CLD) Gene Expression Assay for ABC Transporter (ABCB1) at 48 hours (AID 2283695)
Procedure, shortened: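 ABCB1 mRNA was measured by quantitative nuclease protection assay (chemiluminescence) 48 h after dosing. Human hepatocyte cultures from two separate donors received fresh dosing solutions daily for two days, with 0.2% DMSO as vehicle. Positive-direction fit against DMSO.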

[6] = read-out: glucuronosyltransferase (UGT1A1), UGT1A1 (gene 54658); experiment: CLD_UGT1A1_24hr: CellzDirect (CLD) Gene Expression Assay for glucuronosyltransferase (UGT1A1) at 24 hours (AID 2283696)
Procedure, shortened: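 UGT1A1 transcript induction was measured by quantitative nuclease protection assay (chemiluminescence) in human hepatocyte cultures 24 h after daily fresh dosing, with 0.2% DMSO as vehicle and baseline.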

[7] = read-out: Cytochrome P450 2B6 (Homo sapiens) (UniProt P20813); experiment: CLD_CYP2B6_48hr: CellzDirect (CLD) Gene Expression Assay for xenobiotic metabolism (CYP2B6) at 48 hours (AID 2283699);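 note: actives raise transcript level above DMSO so potency reflects induction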
Procedure, shortened: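 CYP2B6 transcript induction, read by quantitative nuclease protection (S1 digestion, chemiluminescent detection) 48 h after dosing, is fitted upward against 0.2% DMSO. Cultured human liver primary cells, two donor preparations, received fresh chemical daily over multiple concentrations.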

[8] = read-out: xenobiotic metabolism (CYP2C9), CYP2C9 (gene 1559); experiment: CLD_CYP2C9_48hr: CellzDirect (CLD) Gene Expression Assay for xenobiotic metabolism (CYP1A2) at 48 hours (AID 2283701; active = hit-call score of the fitted dose curve at least 0.9, where 1 is the maximum; inactive = score below 0.9)
Procedure, shortened: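 mRNA level measured by quantitative nuclease protection (S1 digestion, chemiluminescent detection) in lysates of human primary hepatocytes exposed 48 h with daily re-dosing. Induction fitted positively versus 0.2% DMSO; morphology-based cytotoxicity flagged yes/no.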

[9] = read-out: xenobiotic metabolism (CYP1A2), CYP1A2 (gene 1544); experiment: CLD_CYP1A2_48hr: CellzDirect (CLD) Gene Expression Assay for xenobiotic metabolism (CYP1A2) at 48 hours (AID 2283703)
Procedure, shortened: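 Cytotoxicity was flagged yes/no from morphology, while CYP1A2 transcript induction was detected by qNPA chemiluminescence after a 48-hour exposure. Human primary hepatocyte cultures from separate donors received fresh dosing solutions daily over two days, with 0.2% DMSO as vehicle and baseline.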

[10] = read-out: organic anion transporter (SLCO1B1), SLCO1B1 (gene 10599); experiment: CLD_SLCO1B1_48hr: CellzDirect (CLD) Gene Expression Assay for organic anion transporter (SLCO1B1) at 48 hours (AID 2283707)
Procedure, shortened: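 SLCO1B1 transcript quantified by qNPA with chemiluminescent readout after 48 h of once-daily chemical exposure. Cultured human primary hepatocytes came from two donors, with 0.2% DMSO vehicle; positive-direction fitting against DMSO, cytotoxicity flagged by morphology.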

[11] = read-out: sulfotransferase (SULT2A), SULT2A1 (gene 6822); experiment: CLD_SULT2A_48hr: CellzDirect (CLD) Gene Expression Assay for sulfotransferase (SULT2A) at 48 hours (AID 2283710);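 note: hits raise SULT2A1 transcript above the 0.2% DMSO vehicle baseline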
Procedure, shortened: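 SULT2A1 transcript measured by qNPA chemiluminescence in human primary hepatocyte cultures after 48 h, with fresh dosing solutions on two consecutive days; gain-of-signal fitting against 0.2% DMSO vehicle; cytotoxicity annotated from phase-contrast morphology.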

[12] = STM_H9_CystineISnorm_perc: Stemina devTOX quickPredict H9 human embryonic stem cell (hESC)-based Assay for Cystine (CYSS) Metabolite Biomarker, Normalized (AID 2283713; active = hit-call score of the fitted dose curve at least 0.9, where 1 is the maximum; inactive = score below 0.9)
Procedure, shortened: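 Cells are held undifferentiated and treated for 72h, receiving fresh medium with compound every 24h. Cystine secreted during the final day is quantified by UPLC-HRMS against a labeled spike-in, then expressed relative to the DMSO vehicle median.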

[13] = read-out: organic anion transporter (SLCO1B1), SLCO1B1 (gene 10599); experiment: CLD_SLCO1B1_24hr: CellzDirect (CLD) Gene Expression Assay for organic anion transporter (SLCO1B1) at 24 hours (AID 2283690)
Procedure, shortened: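 SLCO1B1 mRNA induction read at 24 h by quantitative nuclease protection assay (chemiluminescence), analyzed against DMSO baseline. Human hepatocyte cultures from separate donors received fresh dosing solutions daily; vehicle 0.2% DMSO; cytotoxicity flagged by phase-contrast morphology.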

[14] = read-out: HMG-CoA synthase (HMGCS2), HMGCS2 (gene 3158); experiment: CLD_HMGCS2_24hr: CellzDirect (CLD) Gene Expression Assay for HMG-CoA synthase (HMGCS2) at 24 hours (AID 2283691)
Procedure, shortened: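 qNPA with S1 nuclease digestion and chemiluminescent detection gave HMGCS2 transcript levels, fitted upward against 0.2% DMSO vehicle. Cultured human hepatocytes (two donors) received fresh compound daily and were harvested at 24 h; phase-contrast morphology flagged cytotoxicity.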

[15] = CLD_ACTIN_48hr: CellzDirect (CLD) Gene Expression Assay for Baseline Control (Actin) at 48 hours (AID 2283702)
Procedure, shortened: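 Background-control actin mRNA read by qNPA chemiluminescence at 48 h. Human hepatocyte cultures from two donors received fresh multi-concentration chemical doses daily for two days; 0.2% DMSO served as vehicle baseline.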

[16] = read-out: Broad substrate specificity ATP-binding cassette transporter ABCG2 (Homo sapiens) (UniProt Q9UNQ0); experiment: CLD_ABCG2_48hr: CellzDirect (CLD) Gene Expression Assay for ABC Transporter (ABCG2) at 48 hours (AID 2283704)
Procedure, shortened: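 ABCG2 transcript measured at 48 h by quantitative nuclease protection (chemiluminescent) and fitted for increase relative to 0.2% DMSO. Hepatocyte cultures from separate donors got fresh compound daily over two days; morphology annotated cytotoxicity.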

[17] = read-out: Glyceraldehyde-3-phosphate dehydrogenase (Homo sapiens) (UniProt P04406); experiment: CLD_GAPDH_48hr: CellzDirect (CLD) Gene Expression Assay for Baseline Control (Glyceraldehyde 3-phosphate dehydrogenase) at 48 hours (AID 2283706);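 note: active means higher GAPDH mRNA than DMSO vehicle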
Procedure, shortened: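 GAPDH baseline-control readout: qNPA chemiluminescent mRNA quantitation in human liver primary cells 48 h after daily dosing on two consecutive days, vehicle 0.2% DMSO; gain of signal fitted against DMSO, cytotoxicity flagged by phase-contrast morphology.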

[18] = read-out: alkyl and aryl transferase (GSTA2), GSTA2 (gene 2939); experiment: CLD_GSTA2_48hr: CellzDirect (CLD) Gene Expression Assay for alkyl and aryl transferase (GSTA2) at 48 hours (AID 2283708);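 note: active means mRNA induction above DMSO vehicle baseline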
Procedure, shortened: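 GSTA2 mRNA quantified by qNPA chemiluminescence in human primary hepatocyte lysates after 48 h of daily fresh chemical dosing. Increases fitted against 0.2% DMSO vehicle baseline; cytotoxicity from morphology annotated yes/no.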

[19] = read-out: HMG-CoA synthase (HMGCS2), HMGCS2 (gene 3158); experiment: CLD_HMGCS2_48hr: CellzDirect (CLD) Gene Expression Assay for HMG-CoA synthase (HMGCS2) at 48 hours (AID 2283711)
Procedure, shortened: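 mRNA induction read by qNPA chemiluminescence, 48 h after dosing. Cultured primary human liver cells (two donor preparations) received fresh compound daily over two days against 0.2% DMSO vehicle; morphology-based cytotoxicity noted alongside.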

Measured: AC50

Broad substrate specificity ATP-binding cassette transporter ABCG2 (Homo sapiens), sequence (Q9UNQ0 whole entry, looked up): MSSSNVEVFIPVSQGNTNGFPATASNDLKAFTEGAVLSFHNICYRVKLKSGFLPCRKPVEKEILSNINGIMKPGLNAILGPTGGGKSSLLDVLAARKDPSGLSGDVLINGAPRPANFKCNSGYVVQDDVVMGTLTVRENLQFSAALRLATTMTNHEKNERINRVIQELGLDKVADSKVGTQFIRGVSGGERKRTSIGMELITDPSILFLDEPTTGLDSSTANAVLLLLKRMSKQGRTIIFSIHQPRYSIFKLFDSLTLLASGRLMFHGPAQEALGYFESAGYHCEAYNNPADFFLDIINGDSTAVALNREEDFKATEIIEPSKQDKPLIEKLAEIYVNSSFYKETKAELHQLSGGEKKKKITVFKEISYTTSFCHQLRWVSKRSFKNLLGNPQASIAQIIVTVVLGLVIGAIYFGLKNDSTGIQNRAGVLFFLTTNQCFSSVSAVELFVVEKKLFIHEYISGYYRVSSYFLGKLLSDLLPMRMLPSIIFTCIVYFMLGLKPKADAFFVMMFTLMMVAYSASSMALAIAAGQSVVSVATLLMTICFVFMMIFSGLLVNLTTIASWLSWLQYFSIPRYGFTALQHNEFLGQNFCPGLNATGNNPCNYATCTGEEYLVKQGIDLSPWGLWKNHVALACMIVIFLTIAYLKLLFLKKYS
Glyceraldehyde-3-phosphate dehydrogenase (Homo sapiens), sequence (P04406 whole entry, looked up): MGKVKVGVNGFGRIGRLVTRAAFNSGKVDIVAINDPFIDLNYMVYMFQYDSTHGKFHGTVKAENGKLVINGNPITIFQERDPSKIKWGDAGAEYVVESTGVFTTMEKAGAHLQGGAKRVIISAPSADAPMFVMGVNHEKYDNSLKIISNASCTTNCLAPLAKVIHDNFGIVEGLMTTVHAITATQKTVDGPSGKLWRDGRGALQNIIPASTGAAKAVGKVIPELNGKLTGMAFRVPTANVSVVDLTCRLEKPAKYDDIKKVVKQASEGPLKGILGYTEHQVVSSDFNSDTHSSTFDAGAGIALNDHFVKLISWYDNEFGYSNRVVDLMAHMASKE
Cytochrome P450 3A4 (Homo sapiens), sequence (P08684 whole entry, looked up): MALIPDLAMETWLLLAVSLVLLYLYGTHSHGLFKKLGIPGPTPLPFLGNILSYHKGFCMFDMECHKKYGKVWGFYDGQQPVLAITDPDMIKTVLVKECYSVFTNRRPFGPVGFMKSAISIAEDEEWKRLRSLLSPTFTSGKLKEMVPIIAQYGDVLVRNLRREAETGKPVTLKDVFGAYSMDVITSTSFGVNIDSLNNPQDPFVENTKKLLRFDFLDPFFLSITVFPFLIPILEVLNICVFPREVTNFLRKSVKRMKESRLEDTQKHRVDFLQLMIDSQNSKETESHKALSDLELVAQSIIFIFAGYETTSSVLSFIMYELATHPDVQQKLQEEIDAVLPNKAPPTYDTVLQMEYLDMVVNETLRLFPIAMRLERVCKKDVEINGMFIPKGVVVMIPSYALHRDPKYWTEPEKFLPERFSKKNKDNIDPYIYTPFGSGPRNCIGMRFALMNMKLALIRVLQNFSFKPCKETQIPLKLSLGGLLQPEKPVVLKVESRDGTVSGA
Cytochrome P450 2C19 (Homo sapiens), sequence (P33261 whole entry, looked up): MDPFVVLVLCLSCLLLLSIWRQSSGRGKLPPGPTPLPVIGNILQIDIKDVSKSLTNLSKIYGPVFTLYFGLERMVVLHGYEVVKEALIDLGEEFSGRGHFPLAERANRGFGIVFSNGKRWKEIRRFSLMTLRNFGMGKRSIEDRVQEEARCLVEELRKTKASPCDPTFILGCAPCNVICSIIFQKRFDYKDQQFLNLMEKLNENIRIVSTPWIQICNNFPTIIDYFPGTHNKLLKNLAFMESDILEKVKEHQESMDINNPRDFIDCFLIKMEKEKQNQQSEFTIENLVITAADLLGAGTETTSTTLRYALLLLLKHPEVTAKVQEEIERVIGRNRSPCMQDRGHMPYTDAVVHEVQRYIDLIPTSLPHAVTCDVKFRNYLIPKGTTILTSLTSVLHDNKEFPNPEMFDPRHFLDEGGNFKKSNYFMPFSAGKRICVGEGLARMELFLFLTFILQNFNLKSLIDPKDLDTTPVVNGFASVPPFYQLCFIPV

COC(=O)CSc1cc(N=c2sc(=O)n3n2CCCC3)c(F)cc1Cl
active: [3] 1.9 µM | [6] 3.17 µM | [7] 4.48 µM | [8] 9.13 µM | [12] 83 µM
inactive: [1] | [2] | [4] | [5] | [9] | [10] | [11]

CCOC(=O)C(C)Oc1ccc(Oc2nc3ccc(Cl)cc3o2)cc1 (centres undefined)
not listed: [8] | [10] | [12]
inactive: all other assays above

C#CCOC(=O)[C@@H](C)Oc1ccc(Oc2ncc(Cl)cc2F)cc1
active: [12] 11.1 µM
not listed: [8]
inactive: all other assays above

COc1c(Cl)ccc(Cl)c1C(=O)O
active: [8] 0.0267 µM | [19] 0.00707 µM
not listed: [7] | [12] | [13] | [17]
inactive: all other assays above

CC1(C)C(C=C(Cl)Cl)C1C(=O)OCc1cccc(Oc2ccccc2)c1 (centres undefined)
active: [7] 3.87 µM | [9] 9.51 µM
not listed: [4] | [8] | [10] | [12] | [14] | [19]
inactive: all other assays above

COC(=O)c1ccccc1C(=O)O
not listed: [5] | [7] | [8] | [10] | [13] | [18]
inactive: all other assays above

CCC(C)OC(=O)N1CCCCC1CCO (centres undefined)
not listed: [3] | [8] | [12]
inactive: all other assays above

CCCCOC(=O)[C@@H](C)Oc1ccc(Oc2ccc(C(F)(F)F)cn2)cc1
active: [12] 42.8 µM
not listed: [2] | [5] | [8] | [11] | [15] | [16] | [17]
inactive: all other assays above

CCCOC(=O)c1ccc(C(=O)OCCC)nc1
active: [19] 0.269 µM
not listed: [3] | [6] | [8] | [12] | [13] | [16] | [18]
inactive: all other assays above

O=C(Nc1ccc([N+](=O)[O-])cc1Cl)c1cc(Cl)ccc1O
active: [9] 0.549 µM
inactive: [1] | [3] | [13] | [4] | [5] | [18] | [12]

Cc1nn(C)c(Oc2ccccc2)c1C=NOCc1ccc(C(=O)OC(C)(C)C)cc1
active: [12] 0.128 µM
not listed: [7] | [8] | [9] | [10] | [13] | [14]
inactive: all other assays above

CCOC(=O)COc1cc(-n2ncc(C(F)(F)F)c(C)c2=O)c(F)cc1Cl
active: [3] 20 µM
not listed: [4] | [8] | [10] | [12] | [13] | [19]
inactive: all other assays above

Oc1ccc(C(c2ccc(O)cc2)C(Cl)(Cl)Cl)cc1
inactive: [1] | [2] | [14] | [4] | [6] | [15] | [17] | [18] | [19] | [12]

COC(=O)c1ccc(I)cc1S(=O)(=O)NC(=O)Nc1nc(C)nc(OC)n1
active: [1] 20 µM | [9] 20 µM
inactive: [2] | [13] | [5] | [6] | [15] | [16] | [17] | [11] | [12]

COC(=O)c1ccccc1S(=O)(=O)NC(=O)Nc1nc(OC(F)F)cc(OC(F)F)n1
active: [9] 11 µM
inactive: [1] | [2] | [14] | [4] | [6] | [7] | [15] | [10] | [19]

CCCN(CCC)C(=O)SCC
active: [7] 381 nM and 209 nM | [9] 6.32 µM
inactive: [1] | [2] | [3] | [13] | [4] | [5] | [6] | [15] | [9] | [16] | [17] | [10] | [18] | [11] | [19]

COc1nc(C)nc(NC(=O)NS(=O)(=O)c2ccccc2OCCCl)n1
active: [3] 6.77 µM
inactive: [1] | [2] | [6] | [17] | [18] | [19]

CCN(CC)C(=O)c1cccc(C)c1
active: [7] 3.6 µM
inactive: [1] | [2] | [5] | [6] | [9] | [17] | [11]

CCOC(=O)NCCOc1ccc(Oc2ccccc2)cc1
active: [7] 10.8 µM
not listed: [3] | [8] | [12] | [13] | [15] | [17] | [19]
inactive: all other assays above

CSC(=O)c1cccc2nnsc12
active: [14] 7.33 µM | [9] 9.55 µM | [12] 81.4 µM
not listed: [5] | [7] | [8] | [13] | [17]
inactive: all other assays above

CCSC(=O)N(CC(C)C)CC(C)C
not listed: [3] | [4] | [8] | [16]
inactive: all other assays above

CC(C)(c1ccc(O)cc1)c1ccc(O)cc1
not listed: [5] | [8] | [9] | [13] | [19]
inactive: all other assays above

Source: PubChem BioAssay (EPA / NIEHS)
